# ± gives the standard deviation of the averaged measurements.
# Experiments:
# Test in all cases: promoter activity interaction Z-score (Lux/OD deviation from empty-vector control); higher = stronger promoter induction by the compound
# [1] = tested on: E. coli BW25113 acrABp lux reporter
# Method in brief: (§1)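 E. coli BW25113 (wild type or marA, soxS or rob deletion) carrying low-copy luxCDABE promoter reporters grew in 40 µl LB Lennox in 384-well plates at 37°C. Each compound was tested at four 1:2 dilutions in biological duplicates. OD600 and luminescence were read every 30 min for 12 h. Areas were taken over 0–8 h (wild type) or 1–9 h (mutants), and wells below 10% of median growth area were removed. The score is the Z-transformed residual of growth-normalised luminescence fitted against the empty-vector control.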
# [2] = tested on: E. coli BW25113 micFp lux reporter
# Method in brief: as §1
# [3] = tested on: E. coli BW25113 ompFp lux reporter
# Method in brief: as §1
# [4] = tested on: E. coli BW25113 robp lux reporter
# Method in brief: as §1
# [5] = tested on: E. coli BW25113 soxSp lux reporter
# Method in brief: as §1
# [6] = tested on: E. coli BW25113 tolCp lux reporter
# Method in brief: as §1
# [7] = 28.4 µg/ml, genetic background: wild type
# [8] = 28.4 µg/ml, genetic background: ΔmarA
# [9] = 28.4 µg/ml, genetic background: Δrob
# [10] = 28.4 µg/ml, genetic background: ΔsoxS
# [11] = 56.8 µg/ml, genetic background: wild type
# [12] = 56.8 µg/ml, genetic background: ΔmarA
# [13] = 56.8 µg/ml, genetic background: Δrob
# [14] = 56.8 µg/ml, genetic background: ΔsoxS
# [15] = 113.7 µg/ml, genetic background: wild type
# [16] = 113.7 µg/ml, genetic background: ΔmarA
# [17] = 113.7 µg/ml, genetic background: Δrob
# [18] = 113.7 µg/ml, genetic background: ΔsoxS
# [19] = 227.3 µg/ml, genetic background: wild type
# [20] = 227.3 µg/ml, genetic background: ΔmarA
# [21] = 227.3 µg/ml, genetic background: Δrob
# [22] = 227.3 µg/ml, genetic background: ΔsoxS
smiles,measurement,setting,value
COc1ccc(CCN(C)CCCC(C#N)(c2ccc(OC)c(OC)c2)C(C)C)cc1OC (stereo unspecified) [Verapamil],promoter activity interaction Z-score,[1]; [7],-0.0103 ± 0.0068
same,promoter activity interaction Z-score,[1]; [8],0.651 ± 0.14
same,promoter activity interaction Z-score,[1]; [9],-0.17 ± 0.16
same,promoter activity interaction Z-score,[1]; [10],-0.0848 ± 0.7
same,promoter activity interaction Z-score,[1]; [11],0.383 ± 0.58
same,promoter activity interaction Z-score,[1]; [12],0.649 ± 0.29
same,promoter activity interaction Z-score,[1]; [13],0.236 ± 0.12
same,promoter activity interaction Z-score,[1]; [14],-0.365 ± 0.9
same,promoter activity interaction Z-score,[1]; [15],0.623 ± 0.79
same,promoter activity interaction Z-score,[1]; [16],2.27 ± 1.4
same,promoter activity interaction Z-score,[1]; [17],0.0537 ± 0.02
same,promoter activity interaction Z-score,[1]; [18],-0.0861 ± 0.73
same,promoter activity interaction Z-score,[1]; [19],0.502 ± 0.14
same,promoter activity interaction Z-score,[1]; [20],2.09 ± 0.52
same,promoter activity interaction Z-score,[1]; [21],0.279 ± 0.19
same,promoter activity interaction Z-score,[1]; [22],0.136 ± 0.55
same,promoter activity interaction Z-score,[2]; [7],0.174 ± 0.55
same,promoter activity interaction Z-score,[2]; [8],0.00711 ± 0.17
same,promoter activity interaction Z-score,[2]; [9],0.232 ± 0.1
same,promoter activity interaction Z-score,[2]; [10],-0.114 ± 0.26
same,promoter activity interaction Z-score,[2]; [11],0.0628 ± 0.15
same,promoter activity interaction Z-score,[2]; [12],0.0935 ± 0.19
same,promoter activity interaction Z-score,[2]; [13],0.195 ± 0.062
same,promoter activity interaction Z-score,[2]; [14],-0.187 ± 0.36
same,promoter activity interaction Z-score,[2]; [15],0.65 ± 0.19
same,promoter activity interaction Z-score,[2]; [16],0.105 ± 0.032
same,promoter activity interaction Z-score,[2]; [17],0.115 ± 0.16
same,promoter activity interaction Z-score,[2]; [18],-0.238 ± 0.43
same,promoter activity interaction Z-score,[2]; [19],0.41 ± 0.066
same,promoter activity interaction Z-score,[2]; [20],-0.0581 ± 0.06
same,promoter activity interaction Z-score,[2]; [21],-0.1466 ± 0.00035
same,promoter activity interaction Z-score,[2]; [22],-0.0743 ± 0.052
same,promoter activity interaction Z-score,[3]; [7],-0.365 ± 0.11
same,promoter activity interaction Z-score,[3]; [8],-1.14 ± 0.89
same,promoter activity interaction Z-score,[3]; [9],-0.51 ± 0.49
same,promoter activity interaction Z-score,[3]; [10],-0.279 ± 0.15
same,promoter activity interaction Z-score,[3]; [11],-0.296 ± 0.077
same,promoter activity interaction Z-score,[3]; [12],-0.384 ± 0.03
same,promoter activity interaction Z-score,[3]; [13],-0.384 ± 0.42
same,promoter activity interaction Z-score,[3]; [14],-0.491 ± 0.42
same,promoter activity interaction Z-score,[3]; [15],0.443 ± 0.46
same,promoter activity interaction Z-score,[3]; [16],0.589 ± 0.067
same,promoter activity interaction Z-score,[3]; [17],0.355 ± 1.1
same,promoter activity interaction Z-score,[3]; [18],-0.599 ± 0.19
same,promoter activity interaction Z-score,[3]; [19],1.21 ± 0.48
same,promoter activity interaction Z-score,[3]; [20],1.56 ± 0.13
same,promoter activity interaction Z-score,[3]; [21],1.4 ± 0.93
same,promoter activity interaction Z-score,[3]; [22],1.09 ± 0.35
same,promoter activity interaction Z-score,[4]; [7],0.158 ± 0.075
same,promoter activity interaction Z-score,[4]; [8],0.0269 ± 0.54
same,promoter activity interaction Z-score,[4]; [9],0.215 ± 1.7
same,promoter activity interaction Z-score,[4]; [10],0.00204 ± 1.1
same,promoter activity interaction Z-score,[4]; [11],1.19 ± 0.91
same,promoter activity interaction Z-score,[4]; [12],-0.42 ± 0.62
same,promoter activity interaction Z-score,[4]; [13],-0.201 ± 0.23
same,promoter activity interaction Z-score,[4]; [14],0.308 ± 0.86
same,promoter activity interaction Z-score,[4]; [15],1.4 ± 0.44
same,promoter activity interaction Z-score,[4]; [16],1.73 ± 0.022
same,promoter activity interaction Z-score,[4]; [17],0.608 ± 0.43
same,promoter activity interaction Z-score,[4]; [18],-0.00665 ± 0.6
same,promoter activity interaction Z-score,[4]; [19],1.1 ± 0.18
same,promoter activity interaction Z-score,[4]; [20],2.29 ± 0.91
same,promoter activity interaction Z-score,[4]; [21],0.783 ± 1.4
same,promoter activity interaction Z-score,[4]; [22],1.05 ± 0.94
same,promoter activity interaction Z-score,[5]; [7],-0.18 ± 0.32
same,promoter activity interaction Z-score,[5]; [8],-0.165 ± 0.065
same,promoter activity interaction Z-score,[5]; [9],0.0441 ± 0.32
same,promoter activity interaction Z-score,[5]; [10],-0.273 ± 0.25
same,promoter activity interaction Z-score,[5]; [11],-0.187 ± 0.26
same,promoter activity interaction Z-score,[5]; [12],-0.0917 ± 0.18
same,promoter activity interaction Z-score,[5]; [13],-0.138 ± 0.19
same,promoter activity interaction Z-score,[5]; [14],-0.142 ± 0.42
same,promoter activity interaction Z-score,[5]; [15],0.17 ± 0.18
same,promoter activity interaction Z-score,[5]; [16],-0.0904 ± 0.16
same,promoter activity interaction Z-score,[5]; [17],-0.00688 ± 0.12
same,promoter activity interaction Z-score,[5]; [18],-0.0619 ± 0.28
same,promoter activity interaction Z-score,[5]; [19],-0.0451 ± 0.043
same,promoter activity interaction Z-score,[5]; [20],-0.359 ± 0.078
same,promoter activity interaction Z-score,[5]; [21],-0.361 ± 0.061
same,promoter activity interaction Z-score,[5]; [22],-0.0524 ± 0.36
same,promoter activity interaction Z-score,[6]; [7],0.46 ± 1.1
same,promoter activity interaction Z-score,[6]; [8],-0.252 ± 0.52
same,promoter activity interaction Z-score,[6]; [9],1.67 ± 0.9
same,promoter activity interaction Z-score,[6]; [10],0.403 ± 0.82
same,promoter activity interaction Z-score,[6]; [11],0.842 ± 0.79
same,promoter activity interaction Z-score,[6]; [12],0.112 ± 0.0026
same,promoter activity interaction Z-score,[6]; [13],1.38 ± 0.88
same,promoter activity interaction Z-score,[6]; [14],0.773 ± 0.7
same,promoter activity interaction Z-score,[6]; [15],1.44 ± 0.11
same,promoter activity interaction Z-score,[6]; [16],0.195 ± 0.35
same,promoter activity interaction Z-score,[6]; [17],0.654 ± 0.3
same,promoter activity interaction Z-score,[6]; [18],0.501 ± 1.5
same,promoter activity interaction Z-score,[6]; [19],0.0187 ± 0.66
same,promoter activity interaction Z-score,[6]; [20],-0.769 ± 0.041
same,promoter activity interaction Z-score,[6]; [21],-0.237 ± 0.19
same,promoter activity interaction Z-score,[6]; [22],-0.139 ± 0.8
